One assay deals with Plasmodium falciparum. Kind of assay: GSK_TCMDC: Inhibition of Plasmodium falciparum 3D7 in whole red blood cells, using parasite LDH activity as an index of growth. Test compounds present at 2uM. In kind it is functional.
Compound `Cl.O=C(Nc1ccc2nccc(N3CCN4CCC[C@H]4C3)c2c1)c1ccc(Cl)c(Cl)c1` registered an Inhibition of 100%.

With `Nc1nc(N)c2cc(N(Cc3ccccc3)Cc3ccccc3)ccc2n1`, the Inhibition amounted to 99%. On the same count and under the same terms, next, `CC(C)Sc1ccc(Cl)cc1CON1C(=N)N=C(N)NC1(C)C.Cl`: 93%; `O=C(NCC1CCN(C/C=C/c2ccccc2)CC1)Nc1ccc(Oc2ccccc2)cc1`: 83%. Still for that read-out and setting: next, `COc1ccc(N2CCN(CCCCNC(=O)c3ccc(NC(=O)c4ccc(Cl)cc4)cc3)CC2)c(OC)c1.Cl`: 97%; `CCc1ccc(C2CCN(CCCCNC(=O)c3ccc(-c4ccc(Cl)cc4)cc3)CC2)c(O)c1`: 100%; `CC(Cc1ccc(OCCN2CCN(c3ccccc3)CC2)cc1)NCC(O)c1cccc(Cl)c1F.Cl` (stereo not drawn): 92%.

`CN(C)c1ccc(C=Cc2ccc3ccccc3n2)c(Cl)c1` yielded an Inhibition of 94%. Compound `COc1cc(OC)c(OC)cc1CN1CCC2(CC1)CN(Cc1ccc(Cl)c(Cl)c1)C(=O)O2` showed an Inhibition of 90%. Still for that read-out and setting: under `Cc1cccc2nc(-c3ccc(-c4cccc(NC(=O)c5cncn5C)c4)s3)[nH]c12` stands 100%; under `COc1ccc(CCn2c(C3CCCCC3)nc3oc4ccccc4c(=O)c3c2=O)cc1`, 91%. Same read-out and setting: next, `CC(C)c1ccc(OCC(O)CN(CCN2CCOCC2)C(=O)Nc2ccc(Br)cc2)cc1.O=C(O)C(F)(F)F` (stereo not drawn): 98%; `COc1ccc(CNCc2ccccc2)cc1-c1ccc(OC)c(S(=O)(=O)NCCN2CCCC2)c1.O=C(O)C(F)(F)F`: 100%. Same read-out and setting: next, `O=C(O)C(F)(F)F.O=c1[nH]ccc2nc(N[C@@H]3CCNC3)nc(Nc3cccc(S(=O)(=O)N4CCOCC4)c3)c12`: 90%. For the compound `O=C(/C=C/c1ccc(Cl)c(Cl)c1)NCCCCCN1CCCN(C(=O)Nc2ccc(F)c(F)c2)CC1`, the Inhibition came to 100%. On the same count and under the same terms, next, `COc1ccc(CNCc2cccc(-c3ccc(-c4nc5cccc(C)c5[nH]4)cc3)c2)cc1.O=C(O)C(F)(F)F`: 100%; `CN(C)c1cccc(-c2cnc3ccc(NCc4cccc(Cl)c4)nn23)c1`: 99%; `Cc1[nH]c(C)c(-c2ccc(Oc3ccc(F)cc3)cc2)c(=O)c1Cl`: 99%. Take `N#Cc1ccc(-c2cnc3ccc(NCCc4cccnc4)nn23)cc1`: the Inhibition is reported as 99%.

Turning to `CCCc1cc(Cc2cnc(N)nc2N)cc(CCC)c1OCCCCC(=O)OCC`, the Inhibition stood at 93%. Still for that read-out and setting: next, `OC1CCC(Nc2ccc3ncc(-c4ccc5ccccc5c4)n3n2)CC1` (stereo not drawn): 95%; `CCN(CC)CCCSc1ccc(-c2ccc(SCCCN(CC)CC)cc2)cc1`: 87%.

For the compound `CCn1c(-c2nonc2N)nc2c(-c3ccccc3)ncc(OCCCCNCCc3ncc[nH]3)c21.O=C(O)C(F)(F)F`, the Inhibition is on record as 92%.

In the case of `OC(CNC1CCCCC1)Cn1c2ccc(I)cc2c2cc(I)ccc21` (stereo not drawn), the Inhibition is 100%. On the same count and under the same terms, under `COc1ccc(Nc2ncc3c(-c4cccc(NC(=O)Cc5ccc(O)cc5)c4)c[nH]c3n2)cc1OC` stands 100%; under `CN1CCN(c2ccnc3ccc(NC(=O)Cc4ccc(Br)c5ccccc45)cc23)CC1`, 96%; under `Cc1ccc(-c2nn3c(O)c4c(nc3c2C)CCCC4)cc1`, 97%. In turn, `CCN(CCCN1CCCCC1)c1cc(C)nc(Nc2ccc(Oc3ccccc3)cc2)n1.O=C(O)C(F)(F)F` displayed an Inhibition of 100%.

For another assay, the system named is Plasmodium falciparum. Kind of assay: GSK_TCMDC: Inhibition of Plasmodium falciparum Dd2 in whole red blood cells, using parasite LDH activity as an index of growth. Test compounds present at 2uM. In kind it is functional.
In turn, `CC1=NN(c2ccc(C)c(C)c2)C(=O)C1=NNc1cccc(-c2cccc(NC(=O)OC(C)(C)C)c2)c1O` gave an Inhibition of 21%. As to `Cc1cc(CN2CCC(C(=O)Nc3ccc(-c4nc5ccccc5[nH]4)cc3)CC2)oc1C`, the Inhibition came to 9%.

In the case of `CCc1c[nH]c2c(N3CCCCS3(=O)=O)cc(C(=O)N[C@@H](Cc3ccccc3)[C@H](O)CNCc3cccc(OC)c3)cc12.O=CO`, the Inhibition is listed as 91%. Still for that read-out and setting: under `Cc1nnsc1C(=O)Nc1ccc(-c2ccc(-c3nc4cccc(C)c4[nH]3)s2)cc1` stands 61%; under `O=C(O)C(F)(F)F.O=S(=O)(/C=C/c1ccccc1)N(Cc1ccc(-c2ccc(CNCCOc3ccccc3)cc2)cc1)CC1CCCCN1` (stereo not drawn), 95%; under `CC(=O)Nc1ccc(C(=O)Nc2cccc(-c3csc(-c4nc5ccccc5[nH]4)c3)c2)cn1`, 97%. The same measure, in the same setting: next, `O=C(NC1CCN(Cc2ccc3c(c2)OCCO3)CC1)c1ccc(-c2cccc(C(F)(F)F)c2)s1.O=C(O)C(F)(F)F`: 35%; `COc1ccc2nccc([C@@H](O)CN3CCC(NCc4cc5c(cc4F)SCC(=O)N5)CC3)c2n1`: 27%; `N#Cc1ccc(-c2ccc(C(=O)NCCCCN3CCC(c4cn(CCCO)c5ccccc45)CC3)cc2)cc1`: 56%.

Take `OC(CNc1ccnc(Nc2ccccc2)n1)c1ccc(C(F)(F)F)cc1` (stereo not drawn): the Inhibition is on record as 39%. In the case of `N#Cc1ccc(N(CCNS(=O)(=O)c2cc(Br)c(Cl)s2)Cc2ccccc2C(F)(F)F)cc1C(F)(F)F`, the Inhibition stood at 57%. The same measure, in the same setting: under `COc1ccc(Nc2nccc(-c3c(-c4cccc(NC(=O)c5c(F)cccc5F)c4)nn4ccccc34)n2)cc1Cl` stands 71%. Same read-out and setting: under `Cl.O=C(Nc1ccc2nccc(N3CCN4CCC[C@H]4C3)c2c1)c1ccc(Cl)c(Cl)c1` stands 98%; under `Nc1nc(N)c2cc(N(Cc3ccccc3)Cc3ccccc3)ccc2n1`, 88%; under `CC(C)Sc1ccc(Cl)cc1CON1C(=N)N=C(N)NC1(C)C.Cl`, 90%. `O=C(NCC1CCN(C/C=C/c2ccccc2)CC1)Nc1ccc(Oc2ccccc2)cc1` returned an Inhibition of 11%. `COc1ccc(N2CCN(CCCCNC(=O)c3ccc(NC(=O)c4ccc(Cl)cc4)cc3)CC2)c(OC)c1.Cl` registered an Inhibition of 22%. Same read-out and setting: under `CCc1ccc(C2CCN(CCCCNC(=O)c3ccc(-c4ccc(Cl)cc4)cc3)CC2)c(O)c1` stands 99%; under `CC(Cc1ccc(OCCN2CCN(c3ccccc3)CC2)cc1)NCC(O)c1cccc(Cl)c1F.Cl` (stereo not drawn), 56%. The same measure, in the same setting: next, `CN(C)c1ccc(C=Cc2ccc3ccccc3n2)c(Cl)c1`: 95%; `COc1cc(OC)c(OC)cc1CN1CCC2(CC1)CN(Cc1ccc(Cl)c(Cl)c1)C(=O)O2`: 94%; `Cc1cccc2nc(-c3ccc(-c4cccc(NC(=O)c5cncn5C)c4)s3)[nH]c12`: 16%.

The compound `COc1ccc(CCn2c(C3CCCCC3)nc3oc4ccccc4c(=O)c3c2=O)cc1` displayed an Inhibition of 66%. The same measure, in the same setting: next, `CC(C)c1ccc(OCC(O)CN(CCN2CCOCC2)C(=O)Nc2ccc(Br)cc2)cc1.O=C(O)C(F)(F)F` (stereo not drawn): 44%; `COc1ccc(CNCc2ccccc2)cc1-c1ccc(OC)c(S(=O)(=O)NCCN2CCCC2)c1.O=C(O)C(F)(F)F`: 55%; `O=C(O)C(F)(F)F.O=c1[nH]ccc2nc(N[C@@H]3CCNC3)nc(Nc3cccc(S(=O)(=O)N4CCOCC4)c3)c12`: 98%. The same measure, in the same setting: next, `O=C(/C=C/c1ccc(Cl)c(Cl)c1)NCCCCCN1CCCN(C(=O)Nc2ccc(F)c(F)c2)CC1`: 0%. The same measure, in the same setting: under `COc1ccc(CNCc2cccc(-c3ccc(-c4nc5cccc(C)c5[nH]4)cc3)c2)cc1.O=C(O)C(F)(F)F` stands 70%. `CN(C)c1cccc(-c2cnc3ccc(NCc4cccc(Cl)c4)nn23)c1`: the Inhibition is reported as 98%. The compound `Cc1[nH]c(C)c(-c2ccc(Oc3ccc(F)cc3)cc2)c(=O)c1Cl` registered an Inhibition of 98%. Same read-out and setting: under `N#Cc1ccc(-c2cnc3ccc(NCCc4cccnc4)nn23)cc1` stands 81%; under `CCCc1cc(Cc2cnc(N)nc2N)cc(CCC)c1OCCCCC(=O)OCC`, 0%. Still for that read-out and setting: under `OC1CCC(Nc2ccc3ncc(-c4ccc5ccccc5c4)n3n2)CC1` (stereo not drawn) stands 94%; under `CCN(CC)CCCSc1ccc(-c2ccc(SCCCN(CC)CC)cc2)cc1`, 30%. Still for that read-out and setting: under `CCn1c(-c2nonc2N)nc2c(-c3ccccc3)ncc(OCCCCNCCc3ncc[nH]3)c21.O=C(O)C(F)(F)F` stands 42%; under `OC(CNC1CCCCC1)Cn1c2ccc(I)cc2c2cc(I)ccc21` (stereo not drawn), 93%. In turn, `COc1ccc(Nc2ncc3c(-c4cccc(NC(=O)Cc5ccc(O)cc5)c4)c[nH]c3n2)cc1OC` registered an Inhibition of 99%. The same measure, in the same setting: under `CN1CCN(c2ccnc3ccc(NC(=O)Cc4ccc(Br)c5ccccc45)cc23)CC1` stands 99%; under `Cc1ccc(-c2nn3c(O)c4c(nc3c2C)CCCC4)cc1`, 87%; under `CCN(CCCN1CCCCC1)c1cc(C)nc(Nc2ccc(Oc3ccccc3)cc2)n1.O=C(O)C(F)(F)F`, 99%.

Values taken from ChEMBL document CHEMBL1157539, “Thousands of chemical starting points for antimalarial lead identification” (Nature, 2010).
